# Screening data (PubChem)
# This is one part of a sample in which hits are shown more often than they occur.
# Methyltransferases: Primary Screen for Target Class Profiling of Small Molecule Inhibitors of Methyltransferases. purified enzyme, MTase-Glo SAH luminescence; active compounds read low. calls only at 40 µM. 25,000 tested, 3.9% active. AID 1745853, 2022; call rule not given here
#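 Each enzyme was assayed with SAM and its substrate. SAH formation detected by MTase-Glo luminescence; single-point 40 uM screen[…].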
# Numbers without * were called inactive; i = inactive; + = active, no number. % is scaled to controls: 0 for no effect and ±100 for the full control effect.
SMILES,Methyltransferases
Cn1c(=O)n(C)c2cc(S(=O)(=O)N(Cc3ccccc3)C(=O)c3ccco3)ccc21,i
CC(C)CCn1c(=O)c2ccccc2n2c(SCC(=O)Nc3cccc(Cl)c3)nnc12,i
CCOCCCN1C(=O)c2cc(-c3ccc(OC)cc3)nn2CC1(C)C(=O)NC1CCCCC1 (stereo not given),i
Cc1cnc(C2CCOCC2)n1C1CCCN(S(=O)(=O)c2ccccc2)C1 (stereo not given),i
Cc1cc(C)cc(NC(=O)CSc2nnc3n(CC(C)C)c(=O)c4ccccc4n23)c1,i
CN1C(=O)c2cc(C(=O)NCc3ccc(Cl)cc3)nn2CC1(C)C(=O)NC1CCCCC1 (stereo not given),i
NS(=O)(=O)c1ccc(CCNc2nc3c(-c4cccc(Br)c4)nnn3c3ccccc23)cc1,i
CCOC(=O)c1cc2n(n1)CC(C)(C(=O)NC1CCCC1)N(Cc1cccc(C)c1)C2=O (stereo not given),i
CC1CC(O)C2(C)C(C(=O)O)=CCCC2C1(C)CCc1ccoc1 (stereo not given),+
CCC(C)NC(=O)c1ccc2c(=O)n(C)c3nn(CC(=O)NCc4ccc(C)cc4)c(=O)n3c2c1 (stereo not given),i
C=Cc1ccc(Cn2nc3n(C)c(=O)c4ccc(C(=O)NC(C)CC)cc4n3c2=O)cc1 (stereo not given),i
CN1C(=O)c2cc(C(=O)NCCC3=CCCCC3)nn2CC1(C)C(=O)NCc1ccccc1 (stereo not given),i
CC1(C(=O)NC2CCCCCC2)Cn2c(cc3ccccc32)C(=O)N1Cc1ccccn1 (stereo not given),i
Cc1ccccc1NC(=O)N1Cc2c(sc3c2CCCC3)-n2cccc2C1c1ccccc1 (stereo not given),i
CC(C)CCNC(=O)C1(C)Cn2c(cc3ccccc32)C(=O)N1CCC(C)C (stereo not given),i
C[C@@]1(C2CCCC2)Cc2cc(OCC(=O)O)c(Cl)c(Cl)c2C1=O,+
c1cc(NCCc2c[nH]c3ccccc23)cc(Nc2ccncc2)c1,+
O=C(CCc1nnc2n(Cc3ccc(F)cc3)c(=O)c3ccccc3n12)NCCc1ccc(Cl)cc1,i
CCCN1C(=O)c2nc3ccccc3n2CC1(C)C(=O)NC1CCCC1 (stereo not given),i
Cc1ccc(C2c3cccn3-c3sc4c(c3CN2C(=O)Nc2ccc(F)cc2)CCCC4)cc1 (stereo not given),i
C[C@@H]1O[C@@H](O[C@H]2[C@H](OC(=O)[C@]34CCC(C)(C)C[C@H]3C3=CCC5[C@@]6(C)C[C@H](O)[C@H](O[C@@H]7O[C@H](CO)[C@@H](O)[C@H](O)[C@H]7O)[C@@](C)(CO)C6[C@H](O)C[C@@]5(C)[C@]3(C)CC4)OC[C@H](O)[C@@H]2O)[C@H](O)[C@H](O)[C@H]1O[C@@H]1OC[C@@H](O)[C@H](O[C@@H]2OC[C@](O)(CO)[C@H]2O)[C@H]1O (stereo not given in full),i
CS(=O)(=O)N1CCc2c(-c3cnc(N)nc3)nc(N3CCOCC3)nc21,i
CN1CCN(Cc2ccc(NC(=O)Cc3ccc(Oc4cc(NC(=O)C5CC5)ncn4)cc3)cc2C(F)(F)F)CC1,+
Cc1ccc(C(N)=O)cc1Nc1nccc(-c2cn(C(C)C)c3cnccc23)n1,+
CC(=O)Nc1c2n(c3ccc(F)cc13)CC(C)(C(=O)NCCC(C)C)N(CCC(C)C)C2=O (stereo not given),i
SMILES,Methyltransferases
O=C(CCCc1nnc2n3nc(-c4ccccc4)nc3c3ccccc3n12)N1CCN(Cc2ccccc2)CC1,i
COc1ccc(CN2C(=O)c3cc(-c4cccs4)nn3CC2(C)C(=O)NC2CCCCC2)cc1 (stereo not given),i
CCCOc1ccc(CN2C(=O)c3cc4occc4n3CC2(C)C(=O)NC2CCCCCCC2)cc1 (stereo not given),i
COCCN(C)C[C@H]1C[C@@H](CO)CN(C(=O)c2ccc(C)c(Cl)c2)C1,i
CN1C(=O)c2cc(NC(=O)c3cc(-c4ccncc4)nc4ccccc34)ccc2N2CCN=C12,i
Cc1ccc(Cl)cc1N1C(=O)c2cc(C(C)C)nn2CC1(C)C(=O)NC1CCCCC1 (stereo not given),i
CC(C)n1nc(Cc2cccc3ccccc23)c2c(N)ncnc21,+
CC1CCC(NC(=O)C2(C)Cc3ccccc3C(=O)N2CCc2ccccc2)CC1 (stereo not given),i
COc1ccc(-c2cc3n(n2)CC(C)(C(=O)NCc2ccccc2OC)N(Cc2ccccc2Cl)C3=O)cc1 (stereo not given),i
CN1C(=O)c2cc(C(=O)NCCc3cccs3)nn2CC1(C)C(=O)NC1CCCCC1 (stereo not given),i
CCCN1C(=O)c2cc(C(=O)NCc3cccc(C)c3)nn2CC1(C)C(=O)NC1CCCC1 (stereo not given),i
COC(=O)c1cc2n(n1)CC(C)(C(=O)NC1CCC(C)CC1)N(Cc1ccccc1)C2=O (stereo not given),i
COc1ccccc1N1CCN(CCN(C(=O)c2ccc(F)cc2)c2ccccn2)CC1,i
Cc1ccc(C#N)c(-c2cc(NCc3cccnc3)nc3[nH]ccc23)n1,i
CC1CCCCC1NC(=O)C1(C)Cn2c(cc3occc32)C(=O)N1CCCc1ccccc1 (stereo not given),i
C=C1C(=O)O[C@H]2C1CCC(C)=C1C(=O)C=C(C)[C@@]12O (stereo not given in full),i
Cc1ccc(N2C(=O)c3ccc(-c4ccco4)n3CC2(C)C(=O)NCc2ccccc2)cc1 (stereo not given),i
O=C(CCc1nnc2n(Cc3ccccc3)c(=O)c3ccccc3n12)NCCc1c[nH]c2ccccc12,i
C/C=C/c1cc(OC)c2c(c1)[C@@H](C)[C@@H](c1ccc(O)c(OC)c1)O2,+
CC(=O)Nc1c2n(c3ccc(F)cc13)CC(C)(C(=O)NC1CCCC1)N(Cc1ccccc1F)C2=O (stereo not given),i
CN1C(=O)c2cc(C(=O)NC3CCCCCC3)nn2CC1(C)C(=O)NC1CCCC1 (stereo not given),i
O=C(c1ccc2c(=O)nc3c(-c4cccc(F)c4)n[nH]n3c2c1)N1CCN(c2ccccc2)CC1,i
CC1(C(=O)NCc2ccc(Cl)cc2)Cn2c(ccc2-c2ccco2)C(=O)N1CCc1cccs1 (stereo not given),i
Cc1ccccc1CNC(=O)C(C)n1ccc2cc(S(=O)(=O)N3CCCC3)ccc21 (stereo not given),i
CCc1cc2c(cc3n2CC(C)(C(=O)NC2CCC(C)CC2)N(c2cccc(OC)c2)C3=O)s1 (stereo not given),i
SMILES,Methyltransferases
CN1C(=O)c2cc(C(=O)NCc3cccs3)nn2CC1(C)C(=O)NC1CCCCC1 (stereo not given),i
Nc1nc(NCCNc2ncc(-n3ccnc3)c(-c3ccc(Cl)cc3Cl)n2)ccc1[N+](=O)[O-],+
COC(=O)c1ncn2c1C(=O)N(Cc1ccc(OC)c(OC)c1)C(C)(C(=O)NC1CCCCCC1)C2 (stereo not given),i
COCCn1ncc(N2CCC(C(=O)NCCCN3CCC(N4CCCCC4)CC3)C2)cc1=O (stereo not given),i
CC1=CC(=O)[C@H]2C(C)(C)CCC[C@]2(C)[C@@]1(O)CO,i
O=C(O)CSc1cc(NS(=O)(=O)c2ccc(Br)cc2)c2ccccc2c1O,+
CC(C)OCCCn1c(=O)c2ccccc2n2c(=O)n(CC(=O)NCc3ccc(Cl)cc3)nc12,i
Oc1cc(CNC(=S)/C=C/c2cc(O)c(O)c(Br)c2)cc(O)c1O,+
CC1(C)CC[C@]2(C(=O)O[C@@H]3O[C@H](CO)[C@@H](O)[C@H](O)[C@H]3O)CC[C@]3(C)C(=CCC4[C@@]5(C)CC[C@H](O[C@@H]6O[C@H](C(=O)O)[C@H](O)[C@H](O)[C@H]6O)C(C)(C)C5CC[C@]43C)[C@@H]2C1 (stereo not given in full),+
